# PMK inhibit – S. pneumoniae PMK inhibition | purified PMK, PK/LDH-coupled NADH absorbance 340 nm | inhibition, % at 10 µM | 65,000 compounds, 0.49% hits | AID 539;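 active means top-ranked compounds by inhibition in the single 10 µM screen, taking a fixed number of the strongest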;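 further: 0% = full reaction with DMSO carrier and 100% = background rate without enzyme reaction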
# Abs 340nm – compound absorbs light at 340 nm | compound absorbance at 340 nm, fold over control | fold change at 10 µM | 65,000 tested, under 10 active | AID 708;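 active means at 10 µM dose, initial 340 nm absorbance at least 2 fold that of control wells; inactive means change under 2 fold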;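 further: initial absorbance extrapolated from kinetic A340 decline of NADH oxidation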
# Autofluor 339 – intrinsic fluorescence of library compounds, ex339/em460 – biochemical, MLSMR library, data from DPM-DC assay, artefact control, profiling panel; 65,000 compounds, 5.5% hits; fluorescence fold increase at 10 µM; compound autofluorescence, ex339/em460 nm, NADH buffer; stronger effect = higher value; 1 = no-compound wells, NADH background;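 active means at 10 µM, mean starting fluorescence two-fold or more over control wells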;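 further: signal is the first read of a kinetic run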
# NADH enzymes – inhibition of NAD/NADH coupling enzymes, library profiling. coupled PK/LDH NADH assays, four targets. IC50, µM (highest dose often 10 µM), without a hit: top-dose inhibition. 65,000 compounds, 0.02% hits. AID 774;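 active means single-dose screening hits from any of four coupled enzyme assays that gave an IC50 when retested across doses; inconclusive means no clear call, values can overlap the other calls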;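 further: the DPM-DC format reads NADH fluorescence rather than 340 nm absorbance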
# MK inhibit – inhibitors of Streptococcus pneumoniae mevalonate kinase; purified MK, PK/LDH-coupled NADH absorbance 340 nm; inhibition, % at 10 µM; 65,000 compounds, 0.48% hits; AID 555;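 active means ranked among the strongest by inhibition in the single 10 µM screen, a fixed top-ranked set picked for dose follow-up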
# Spn DPM-DC inh – blocks S. pneumoniae diphosphomevalonate decarboxylase; purified DPM-DC, PK/LDH coupled NADH fluorescence; calls only at 10 µM; 65,000 compounds, 0.49% hits; AID 556;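 active means the 320 compounds with the highest percent inhibition in the single-dose primary screen, excluding strongly autofluorescent ones, cut at about 32% in these data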;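 further: kinetic rate of NADH fluorescence loss reporting ADP formed by the decarboxylase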
# * hit, by the source's call; i = inactive; ? = inconclusive; / = no result shown; + = active, no number. Rows were chosen to be rich in hits. Some 6.5% of all compounds tested hit in one or more screens of this group.
SMILES,PMK inhibit,Abs 340nm,Autofluor 339,NADH enzymes,MK inhibit,Spn DPM-DC inh
O=C(CCc1ccc(S(=O)(=O)N2CCOCC2)cc1)NCCCN1CCCC1=O,14,0.98,1,6%,4,i
C=CCSc1nnc(C)n1-c1ccc(Cl)cc1,3,1,1.1,5%,11,i
O=C(OCc1cc(Cl)ccc1OC(F)F)c1cc(S(=O)(=O)O)ccc1O,11,1,2.1*,6%,0,/
Cc1cc(C)nc(Nc2n[nH]c(Cc3ccccc3)n2)n1,8,1.1,1.1,8%,13,i
CCCc1nc(-c2cc3ccc(C)cc3[nH]c2=O)no1,6,1.1,2.2*,7%,7,/
O=C(Nc1cc(=O)c2ccccc2o1)N1CCCCC1,0,1.1,1.2,4%,11,i
Cc1cc(OCc2nn[nH]n2)c2c(C)c(CC(=O)O)c(=O)oc2c1,6,1.1,3.9*,3%,0,/
C#CCSc1nc(-c2cccs2)ccc1C#N,14,1,1.9,2%,2,i
Cc1cc(C)n2nc3nc4c(cc3c2n1)CCCC4,7,1.1,2.2*,6%,5,/
O=C(CN1C(=O)CCC1=O)Nc1nc(-c2nc3ccccc3s2)cs1,3,1.1,2.1*,4%,5,/
CCN(CC)Cc1c[nH]c2c(C(=O)OC)cccc12,15,1,2.1*,9%,3,/
Cc1cccc(NC(=O)c2cnc3sccn3c2=O)n1,0,1.1,0.97,8%,+,i
Cc1cc(OCCOCCN2CCCC2)ccc1C(C)C,2,1.1,1.1,14%,41*,i
CC(C)(C)NC(=O)CSc1nnc(-c2ccccn2)n1-c1ccccc1,28*,0.98,1,5%,3,i
CCCc1cc(=O)oc2cc(C)c3c(C)coc3c12,2,1,2.1*,5%,7,/
Cn1c(C(=O)NCCCN2CCCC2=O)cc2c(=O)n3ccccc3nc21,12,1.1,4.9*,11%,9,/
Cc1cc(C)n2ncc(C(=O)NCc3cccnc3)c2n1,8,1,3.6*,7%,9,i
COCCNC(=O)CSc1nc2cc(OC)c(OC)cc2c(=O)n1CCC1=CCCCC1,13,1,1.1,5%,1,i
c1cc(-c2nc3ccccc3o2)nc(-c2nc3ccccc3o2)c1,15,0.98,1.2,5%,10,i
CCc1nc(N2CCOCC2)c(C#N)c2c1COC(C)(C)C2,14,1,3.7*,13%,12,/
COCC(=O)N(Cc1cc2cc(OC)ccc2[nH]c1=O)c1ccccc1,0,1,2.7*,3%,8,i
Cc1nn(C)c(C)c1S(=O)(=O)NC1CCCc2ccccc21 (stereo not drawn),6,1,1.1,3%,4,i
CCOC(=O)c1[nH]c2cc3c(cc2c1NC(=O)CN1CCc2ccccc2C1)OCO3,0,1.1,2.3*,0%,0,/
Cc1ccc2nc(-c3ccc(S(=O)(=O)N4CCOCC4)cc3)cn2c1,6,1,3*,4%,9,/
CCOc1ccc(S(=O)(=O)N(C)CCO)cc1-c1nc2c(C(C)(C)C)nn(C)c2c(=O)[nH]1,1,1,1.1,1%,3,i
SMILES,PMK inhibit,Abs 340nm,Autofluor 339,NADH enzymes,MK inhibit,Spn DPM-DC inh
CCc1cc(=O)oc2cc(C)c(CN3CCCCC3)c(O)c12,0,1.1,1.1,0%,0,i
Cn1c(=O)c2cc(S(=O)(=O)NCCC(=O)NCc3ccccc3Cl)ccc2n(C)c1=O,15,1,1.1,6%,3,i
CC1(C)Cc2nc3oc4c(N(CCO)Cc5ccccc5)ncnc4c3cc2CO1,4,1,2.4*,7%,8,i
Cc1ccc(-c2cc(-c3ccc(F)cc3)nc(N)c2C#N)o1,12,1.1,3.7*,9%,5,/
COc1ccc(C2=CC(c3ccc(F)cc3)n3nnnc3N2)cc1 (stereo not drawn),0,1.1,1.1,0%,0,i
COc1ccccc1N1CCN(C(=O)c2ccc3c(=O)n(Cc4ccco4)c(=S)[nH]c3c2)CC1,9,1.1,0.97,3%,0,i
CCOC(=O)c1sc(NC(=O)CSc2nnc3c4ccccc4n(CC)c3n2)nc1C,0,1.1,1,4%,10,i
COC(=O)c1c(-c2ccccc2)csc1NC(=O)c1ccco1,10,1,4.9*,5%,0,/
CC1Cn2c(nnc2-c2cc3ccccc3cc2O)S1 (stereo not drawn),9,1,2.9*,11%,4,i
O=C1Nc2ccc(S(=O)(=O)NCc3ccccn3)c3cccc1c23,7,1.1,3.8*,4%,1,/
COc1ccc(-c2noc(C3CCCN(S(=O)(=O)c4cccc(Cl)c4)C3)n2)cc1OC (stereo not drawn),3,1,1.1,1%,0,i
c1ccn2c(Cc3nnc4ccccn34)nnc2c1,10,1,1.1,3%,0,i
COc1cc(C)nc(Nc2nc(C)c(C(C)=O)s2)n1,4,1.1,1.1,3%,1,i
Cc1cc(C)cc(OCc2ccc(C(=O)O)o2)c1,9,1,1.1,8%,7,i
CSc1c(C#N)c(N)c(C#N)c2c1COC(C)(C)C2,11,1,2.1*,3%,7,/
COCCn1c(=S)[nH]c2cc(C(=O)N3CCc4ccccc43)ccc2c1=O,5,1.1,0.93,4%,2,i
COc1ccccc1NC(=O)C1=C(C)NC2=C(C(=O)CCC2)C1c1ccc2c(c1)OCO2 (stereo not drawn),7,1.1,2.5*,13%,0,+
Cc1ccc(S(=O)(=O)c2cc3c(=O)n4cc(C)ccc4nc3n(CC3CCCO3)c2=N)cc1 (stereo not drawn),1,1.1,2.1*,8%,9,i
Cc1cc(=O)[nH]c2c(C)c(N)ccc12,13,1.1,3.9*,12%,10,/
CC(C)CCN1CC(C(=O)NCc2ccccc2)CC1=O (stereo not drawn),17,1,1,2%,0,i
CCOC(=O)c1c(C)n(OCc2ccccc2)c2ccc3c(no[n+]3[O-])c12,6,0.99,0.98,4%,7,+
CCOC(=O)c1[nH]c2ccccc2c1NC(=O)c1ccc2c(c1)OCO2,0,1.1,1.1,1%,3,i
CN(C)c1ccc(CN2CCCCCC2)cc1,14,1,1,6%,3,i
COc1ccc2cc3cc(C(=O)Nc4ccc5c(c4)OCO5)oc3nc2c1,21,1.1,1.3,7%,0,i
COc1ccc(-c2nc(C#N)c(NCc3ccccc3Cl)o2)cc1OC,17,1,4*,13%,9,/

# High-throughput results (PubChem)
